Assay outcomes as filed in PubChem.
TDP1 cell noCPT: qHTS for Inhibitors of human tyrosyl-DNA phosphodiesterase 1 (TDP1): qHTS in cells in absence of CPT. AID 686978, 2013. DT40 Tdp1-/- hTDP1 cells, no CPT, ATP luminescence, 48 h. hit rate 15% among 420,000. Potency, µM (titrated, usually from 46.2 µM), inactives show at the top dose activity change, negative = growth inhibition, usual class: inhibitors; note: potency is the fitted concentration of half-maximal effect; % is set by controls: 0 for no effect and ±100 for the full control effect; nearly all actives have a fitted effect of over 55% in size
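No-CPT arm: Tdp1-/-;hTDP1 DT40 cells (400/well) plus compounds, incubated ≥48 hr at 37 °C. Readout CellTiter-Glo luminescence.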
DT40 TDP1 CPT: DT40-hTDP1 cell growth loss with CPT. chicken DT40 Tdp1-/-;hTDP1 cells + 20 nM CPT, ATP luminescence, 48 h. Potency, µM (top dose mostly 46.2 µM), for the others: at the top dose activity change, negative = growth inhibition, actives largely listed as inhibitors. hit rate 12% among 420,000; note: potency is the fitted concentration of half-maximal effect; % is set by controls: 0 for no effect and ±100 for the full control effect; nearly all actives have a fitted effect of over 55% in size
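Chicken DT40 Tdp1-/- cells stably complemented with human TDP1 were seeded at 400 cells/well in medium containing 20 nM camptothecin, exposed to pin-transferred compounds, and grown at 37 °C for at least 48 hr. Viability was read as ATP luminescence.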
IL-1B inflam inh: blocks inflammasome-driven IL-1 beta release | THP-1 LPS/ATP IL-1B secretion, AlphaLISA, 16 h; active compounds read low | activity change, % at 57.5 µM | hit rate 4.7% among 360,000 | AID 743279; in the data active = activity change below about -50%; inconclusive = mostly about -30% to -49%; note: % is set by controls: 0 for no effect and ±100 for the full control effect
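THP-1 cells pretreated 1 hr with compounds (up to 57.5 uM final), then stimulated with LPS (250 ng/mL final) plus ATP (1.25 mM final); secreted IL-1B measured by AlphaLISA after 16 hr, decreased signal indicating inhibition.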
HepG2 tox: kills HepG2 cells in TGF-b inhibitor counter-screen. HepG2 CAGA-GFP viability, ATP luminescence, 18 h. Potency, µM (doses to about 46.1 µM), inactives show top-dose activity change, negative = cytotoxicity, most hits filed as cytotoxic. hit rate 0.76% among 410,000. AID 588856; note: potency is the fitted concentration of half-maximal effect
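CellTiter-Glo luminescence gave cytotoxicity after 18 hours at 37 degrees C. The cells were HepG2 CAGA-GFP in 1% FBS DMEM, stimulated with 500 pg/mL TGF-beta after compound addition. %Activity was normalised to no-cell wells (complete cell-killing) and DMSO (no toxicity), and curves were fitted and classified.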
ASM inhibitor: blocks human secretory acid sphingomyelinase. AID 504937. Potency, µM (top dose mostly 57.5 µM), for the others: at the highest dose activity change, negative = inhibition, most hits filed as inhibitors. hit rate 0.006% among 340,000. P17405. placental ASM, HMU-PC fluorogenic substrate, 60 min; note: potency is the fitted concentration of half-maximal effect
Target sequence (P17405 47-631 limits assumed): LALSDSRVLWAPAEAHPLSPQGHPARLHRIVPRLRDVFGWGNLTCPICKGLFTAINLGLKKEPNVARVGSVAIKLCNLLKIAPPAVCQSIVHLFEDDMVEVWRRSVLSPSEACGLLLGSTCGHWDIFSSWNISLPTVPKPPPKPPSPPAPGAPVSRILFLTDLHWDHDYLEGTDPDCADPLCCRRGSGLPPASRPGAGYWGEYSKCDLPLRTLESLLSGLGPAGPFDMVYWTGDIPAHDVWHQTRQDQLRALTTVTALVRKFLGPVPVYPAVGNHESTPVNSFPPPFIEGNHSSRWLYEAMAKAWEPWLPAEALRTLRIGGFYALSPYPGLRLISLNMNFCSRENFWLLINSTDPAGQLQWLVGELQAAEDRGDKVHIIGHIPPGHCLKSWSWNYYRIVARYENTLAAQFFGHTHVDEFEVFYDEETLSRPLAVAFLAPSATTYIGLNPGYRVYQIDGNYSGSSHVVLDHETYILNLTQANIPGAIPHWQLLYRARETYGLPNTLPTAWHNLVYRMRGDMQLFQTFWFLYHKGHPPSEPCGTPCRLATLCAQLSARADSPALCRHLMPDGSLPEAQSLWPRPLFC
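Human placenta-derived ASM preincubated with compound 10 min at room temperature, then reacted with 9 uM (final) fluorogenic HMU-PC substrate for 60 min at 37 C. Stop solution raises pH to 10; fluorescence read at Ex 386/Em 447 nm.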
TGFb inhibitor: blocks TGF-b signaling; HepG2 CAGA-GFP TGF-b/SMAD3 reporter, GFP fluorescence, 18 h; TGF-beta stimulated, 500 pg/mL final; AID 588855; hit rate 1.2% among 410,000; Potency, µM (top dose mostly 46.1 µM), for inactives: top-dose activity, negative = inhibition, most hits filed as inhibitors; note: potency is the fitted concentration of half-maximal effect; % is set by controls: 0 for no effect and ±100 for the full control effect; nearly all actives have a fitted effect of over 65% in size
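Cell-based qHTS in HEPG2 carrying a CAGA-GFP Smad reporter; compounds added before 500 pg/mL final TGF-beta, 18 h incubation at 37 degrees C, GFP fluorescence quantified per cell by imaging cytometry.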
Active calls of the source: *; ? = inconclusive; nt = not tested or not shown. Only some compounds are listed: those with a hit (about 19% of all), similar ones and a draw of the others. Unless noted, calls come from the whole dose curve; as a rule, active = well fitted curve in the direction sought with a large enough effect; inconclusive = small, poorly fitted or top-dose-only effect, or another doubt; inactive = no such curve, though single readings can be large; an effect the other way counts as inactive or inconclusive.

SMILES	TDP1 cell noCPT	DT40 TDP1 CPT	IL-1B inflam inh	HepG2 tox	ASM inhibitor	TGFb inhibitor
Cc1ccc(O)c(NC(=O)c2cc3nc4c(c(C(F)(F)F)n3n2)CCc2ccccc2-4)c1	23.1µM*	?	-50.7*	1.5%	-0.6%	-15.1%
O=C(NCc1ccccc1CN1CCCC1)c1ccc(Cl)c(N2CCCC2=O)c1	-9.2%	-1.2%	-7.0	-20.0%	6.6%	18.4%
O=C(CSC1=Nc2ccccc2N=C(c2ccc(F)cc2)C1)NCc1ccc(Cl)cc1	?	20.6µM*	nt	2.0%	nt	0.0%
CCN(CC)CCCN(Cc1cc2cc3c(cc2[nH]c1=O)OCO3)C(=S)Nc1ccccc1OC	-14.7%	18.4µM*	-29.4	-13.7%	72.3%	-10.2%
Cc1cccc(-n2ccnc2SCC(=O)Nc2nc3ccccc3s2)c1	23.1µM*	?	nt	-17.2%	nt	-9.3%
CCOC(=O)C1CCN(C(=O)c2cc3sc(C)cc3n2C)CC1	-18.3%	-15.3%	nt	-13.2%	nt	6.3%
O=C1CC(c2ccccc2)(c2ccccc2)c2ccccc21	-3.8%	0.0%	-10.3	-4.0%	-10.9%	-7.9%
COCC(C)n1c(SCc2ccc(C(=O)OC)cc2)nc2ccccc2c1=O (stereo not given)	9.2µM*	11.6µM*	4.7	6.3%	-12.9%	28.7%
c1ccc(-c2csc3ncnc(Sc4nnnn4-c4ccccc4)c23)cc1	10µM*	?	nt	-84.8%	nt	11.2µM*
CCc1nnc(NC(=O)CSc2nnc3c(C)cc4c(C)ccc(C)c4n23)s1	4.61µM*	3.66µM*	30.0	0.4%	5.3%	0.0%
CC(OC(=O)c1ccc(Cl)nc1)C(=O)NC1(C#N)CCCCC1 (stereo not given)	-1.0%	7.6%	-6.0	2.1%	-0.3%	-16.2%
COc1ccccc1CN1CCN(S(=O)(=O)c2ccc(C)cc2)CC1	2.6%	4.5%	4.4	5.5%	-0.1%	10.2%
COc1cccc(NC(=O)c2ccnc(N3CCC(C(=O)NCc4cc(OC)ccc4OC)CC3)c2)c1	16.4µM*	23.1µM*	-2.4	-3.2%	35.1%	18.2%
O=C1CCCC(O)=C1Sc1cc(Cl)c(Cl)cc1Cl	?	?	0.0	-2.9%	9.5%	?
CCOC(=O)c1c(NC(=O)CSC2=NN3CCCC(=O)N=C3S2)sc2c1CCCCC2	?	20.6µM*	0.0	-14.0%	-9.6%	-4.8%
O=C(COc1ccc(F)cc1Cl)Nc1cccc(S(=O)(=O)N2CCCCCC2)c1	?	?	-11.7	-10.7%	-3.2%	-15.7%
CCCCCC/C=C/c1ccc([C@H]2[C@H]3C=CC[C@@H](C)[C@@H]3C(=O)N2Cc2ccccc2)c(F)c1	16.4µM*	?	28.1	1.4%	-0.8%	4.4%
Cc1ccccc1C(=O)Nc1ccnn1C1CCN(Cc2ccc(CO)o2)CC1	24.0%	-3.4%	18.9	-0.6%	-2.5%	1.0%
Cc1ccccc1CN1C(=O)c2ccccc2C1c1nnnn1-c1ccc2c(c1)OCCO2 (stereo not given)	4.11µM*	5.17µM*	98.5	nt	nt	nt
Cc1ccc(-n2nc(C)c3c(C)cc(=O)n(CC(=O)N4CCCc5ccccc54)c32)cc1	2.6%	-7.0%	nt	7.6%	nt	10.0%
Cc1cnn(CCC(=O)NNC(=S)NCC(C)C)c1	25.9µM*	?	-7.8	-6.3%	3.8%	0.0%
Cc1c([N+](=O)[O-])cc(C(=O)NCc2ccc(F)cc2)cc1[N+](=O)[O-]	-14.8%	-2.1%	17.2	-0.5%	-2.9%	-1.0%
CS(=O)(=O)N(CC(=O)Nc1ccccc1C(=O)NCCc1ccccc1)c1ccc2c(c1)OCCO2	20.6µM*	29.1µM*	-14.4	-67.7%	-0.7%	?
O=c1[nH]c(Cc2ccc(F)cc2)nc2scc(-c3ccc(F)cc3)c12	25.9µM*	13µM*	0.0	-1.2%	-3.3%	?
CC(C)c1ccc(NC(=O)Nc2nc(C(N)COCc3ccccc3)cs2)cc1 (stereo not given)	14.6µM*	16.4µM*	?	10µM*	nt	11.2µM*
SMILES	TDP1 cell noCPT	DT40 TDP1 CPT	IL-1B inflam inh	HepG2 tox	ASM inhibitor	TGFb inhibitor
Cc1nc2ccc(CN(C)c3ccc(C(=O)N[C@@H](CCC(=O)O)C(=O)O)s3)cc2c(=O)[nH]1	0.0042µM*	0.0084µM*	nt	nt	nt	nt
CCc1ccc(-c2csc(NC(=O)C3CC(=O)N(c4ccc5c(c4)OCCO5)C3)n2)cc1 (stereo not given)	16.4µM*	16.4µM*	1.3	-20.4%	-16.1%	?
COc1ccc(OC)c(/C=N/NC(=O)CCCC(=O)Nc2cccc(Br)c2)c1	-27.1%	-6.2%	-0.9	20.1%	45.0%	1.5%
O=C(Nc1ccc(Cl)cc1)c1ccc2c(=O)n3c(nc2c1)CCCCC3	?	?	29.3	-29.0%	-23.1%	-0.5%
FC(F)Oc1ccc(-n2cc(-c3ccc(Cl)cc3)[n+]3c2CCCCC3)cc1	4.61µM*	4.61µM*	-18.8	6.5%	-0.1%	17.5%
O=S1(=O)CC(N2CCN(CCO)CC2)CN1Cc1cn(Cc2ccccc2)nn1 (stereo not given)	-20.7%	-2.4%	56.3	nt	nt	nt
Cc1cc(C)cc(N(CCC#N)C(=O)CSc2ncnc3sccc23)c1	?	?	?	-17.1%	-2.7%	8.4%
CCOc1ccccc1NC(=O)Nc1cc(C(=O)NCc2ccc(C)cc2)ccc1N1CCCC1	8.2µM*	8.2µM*	nt	-9.4%	nt	0.4%
COc1cccc(CN(CC(=O)NCc2ccc(F)cc2)C(=O)c2ccco2)c1	-5.9%	2.0%	-0.2	-0.1%	-2.5%	-2.6%
CCOC(=O)c1c(NC(=O)c2ccco2)sc2c1CCCCC2	29.1µM*	29.1µM*	3.6	-79.3%	23.6%	6.9%
CCOC(=O)N1CCN(C(=O)c2cc(-c3ccc(OCC)cc3)nc3ccccc23)CC1	3.66µM*	4.61µM*	16.9	-23.9%	61.7%	-11.3%
Cc1ccc(S(=O)(=O)N2CCN(Cc3cc(Br)ccc3O)CC2)cc1	?	18.4µM*	nt	0.8%	nt	10µM*
